High-throughput results as filed in PubChem.
Cruzain noTriton = inhibitors of Trypanosoma cruzi cruzain without detergent; P25779; purified cruzain, Z-FR-AMC fluorescence, no detergent; Potency, µM, actives largely listed as inhibitors; hit rate 2.3% among 200,000; AID 1476; also: nearly all actives have a fitted effect of over 40% in size
Target sequence (P25779 123-467 limits assumed): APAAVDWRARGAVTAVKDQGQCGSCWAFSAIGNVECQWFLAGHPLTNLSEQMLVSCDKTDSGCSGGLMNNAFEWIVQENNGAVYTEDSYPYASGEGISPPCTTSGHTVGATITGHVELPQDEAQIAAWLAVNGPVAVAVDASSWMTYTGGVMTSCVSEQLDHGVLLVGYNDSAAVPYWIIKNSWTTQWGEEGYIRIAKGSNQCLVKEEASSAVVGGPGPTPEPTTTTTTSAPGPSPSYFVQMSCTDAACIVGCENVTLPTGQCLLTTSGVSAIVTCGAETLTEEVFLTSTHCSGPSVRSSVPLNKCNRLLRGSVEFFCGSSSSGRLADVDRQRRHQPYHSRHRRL
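Purified cruzain at 1.5 nM, pre-incubated 15 min with compound at room temperature in 100 mM sodium acetate pH 5.5, 5 mM DTT, 0.00005% Triton X-100. Reaction started with 2 uM Z-FR-AMC; AMC fluorescence increase over 60 s gives rate.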
Cruzain Triton = cruzain (T. cruzi) inhibition with detergent; P25779; purified cruzain, Z-FR-AMC fluorescence, 0.01% Triton; Potency, µM, actives largely listed as inhibitors; hit rate 0.43% among 200,000; also: nearly all actives have a fitted effect of over 40% in size
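15 min RT preincubation of 1.5 nM cruzain with compound, then 2 uM Z-FR-AMC added; kinetic AMC fluorescence, 60 s delta. Triton X-100 0.01%, pH 5.5.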
Of the large screens only hits and unclear results are named; the others gave an inactive call. A selection: hits, their analogues and other compounds. The true share with any hit is near 2.5%. Calls follow the shape of the dose curve; as a rule, active = well fitted curve in the direction sought with a large enough effect; inconclusive = small, poorly fitted or top-dose-only effect, or another doubt; inactive = no such curve, though single readings can be large; an effect the other way counts as inactive or inconclusive.

O=S(=O)(c1ccc(-c2csc(Nc3ccc(F)cc3)n2)cc1)N1CCCC1	Cruzain noTriton inconclusive
O=C(CCC(=O)OCC(=O)c1ccc(-c2ccccc2)cc1)Nc1cccc(Cl)c1	Cruzain noTriton 25µM
CC(C)(C)OC(=O)N[C@@H](Cc1c[nH]c2ccccc12)c1nnc(SCC(N)=O)o1	none
C[C@@H](CNC(N)=O)NC(N)=O	none
CCOC(=O)C1=C(C)NC(C)=C(C(=O)OCC)C1c1cccs1	none
COc1ccc(CN2COc3ccc4c(-c5ccccc5)cc(=O)oc4c3C2)cc1OC	Cruzain noTriton inconclusive
CCCOc1cccc(C2c3c(-c4ccccc4O)n[nH]c3C(=O)N2Cc2ccco2)c1 (centres undefined)	Cruzain noTriton inconclusive
O=C1C2=C(Nc3cc([N+](=O)[O-])ccc3N2)O[C@@H]1c1ccc([C@H]2OC3=C(Nc4ccc([N+](=O)[O-])cc4N3)C2=O)cc1	none
O=C(Nc1cccc(Cl)c1)c1c(O)c2c(n(Cc3ccco3)c1=O)CCCC2	Cruzain noTriton 7.9µM
Fc1ccc(NCc2ccccc2-c2nnc(-c3ccccc3Cl)o2)cc1Cl	none
Cc1ccc(CCNC(=O)c2sc3ncccc3c2-n2c(C)ccc2C)cc1	none
O=C(NCCCc1nc2ccccc2n1Cc1ccc(Cl)cc1)C1CCCCC1	none
Cc1ccccc1C(=O)Nc1nc2c(s1)CC(C(C)(C)C)CC2 (centres undefined)	none
O=C(COC(=O)c1ccccc1OCc1ccc(Cl)cc1)NC1CC1	none
COc1ccc(Nc2nnc(SC(C(=O)Nc3ccc(OC)c(Cl)c3)c3ccccc3)s2)cc1 (centres undefined)	Cruzain noTriton 6.31µM
COC(=O)c1ccc(C(NC(=O)OCc2ccccc2)/C(C)=C/[C@@H](C)C(=O)NCCO)cc1 (some centres undefined)	none
COCCNc1cc(-c2ccccc2C(F)(F)F)ncn1	none
C#CCOCCOCCOCCNc1nc(N2CCN(C(=O)Cn3cc(CCCN=C(N)N)nn3)CC2)nc(N2CCN(C(=O)[C@H]([C@@H](C)CC)n3cc(CCCN=C(N)N)nn3)CC2)n1	Cruzain noTriton 20µM, Cruzain Triton 25.1µM
Cc1nc2cnc(N3CCNCC3)nc2n(CCC#N)c1=O	Cruzain noTriton inconclusive
CC(C)[C@@H](CC(=O)N[C@@H]1CCCC[C@H]1C(=O)N[C@H](CC(=O)N[C@@H](CCC(=O)O)CC(=O)O)Cc1c[nH]c2ccccc12)NC(=O)C[C@H](CO)NC(=O)[C@@H]1CCCC[C@H]1N	none
Cc1ccc(CCNC(=O)CCCn2c(=O)c3ccccc3n(CC(=O)Nc3cc(Cl)ccc3C)c2=O)cc1	none
CCOC(=O)CNC(=O)O[C@H]1C(=O)c2cc(OC)ccc2O[C@@H]1c1ccc(OC)c(Br)c1	Cruzain noTriton 12.6µM
COc1ccccc1N1CCN(S(=O)(=O)c2cc(C(=O)Nc3ccc(Oc4ccccc4)cc3)ccc2F)CC1	Cruzain noTriton 7.9µM
COc1cccc(N2CCN(C(=O)c3cc4cc5cc(C)ccc5nc4s3)CC2)c1	none
O=C1c2cccc3cccc(c23)C(=O)N1OS(=O)(=O)c1ccccc1	none
CCOC(=O)c1c(O)c2c(n(Cc3ccco3)c1=O)CCCC2	none
CCCCCc1ccc(-c2ccc(/C=C/C(N)=O)cc2)nc1	Cruzain noTriton 12.6µM
CCc1nnc(NC(=O)c2ccc(N3C(=O)CCC3=O)cc2)s1	none
CCOc1ccc(CCNC(=O)C2CCCN(S(=O)(=O)N(C)c3ccc(F)cc3)C2)cc1 (centres undefined)	none
COc1cc(Sc2ccc(C)cc2)c(OC)cc1N	Cruzain noTriton 15.8µM
O=C(COc1ccc(Cl)cc1)Nc1ccc(C(=O)OCc2cc(=O)n3ccsc3n2)cc1	none
N#Cc1c(NC(=O)COC(=O)C2CC3C=CC2C3)oc(-c2ccccc2)c1-c1ccccc1 (centres undefined)	Cruzain noTriton 7.94µM
Cc1ccc2c(c1)N(C(=O)NCc1ccccc1)CCO2	none
CCCc1[nH]nc2c1C(c1cccc(OC(=O)c3ccco3)c1)C(C#N)=C(N)O2 (centres undefined)	Cruzain noTriton 20µM, Cruzain Triton inconclusive
Cc1ccc(C)c(N2CCN(CCCNC(=O)c3cnn(-c4ccccc4Cl)c3C3CCN(C(=O)OC(C)(C)C)CC3)CC2)c1	none
Cc1ccc(-c2nc(N)n(S(C)(=O)=O)n2)cc1	none
CCc1ccccc1N1C(=O)N(Cc2cc(=O)n3ccccc3n2)c2ccccc2S1(=O)=O	Cruzain noTriton inconclusive
COc1cccc(CS(=O)(=O)c2nnnn2CC(C)C)c1	none
Cc1cn(C)c(CC(=O)N2CCN(c3ccccc3F)CC2)c1C(=O)O	Cruzain noTriton inconclusive
Cc1cc([P+](=O)O)c(C)n1-c1ccc(Br)cc1	Cruzain noTriton 20µM
Clc1ccccc1-c1nnc2sc(-c3ccc(Br)o3)nn12	none
C/C(=C\C[Si](C)(C)C)CC[C@H](O)C1=CCCCC1=O	Cruzain noTriton inconclusive
